Assay [1] in a line: reducers of endogenous Her2 protein level, primary screen, SKBR3 breast tumor cells, AlphaScreen, ATP viability (AID 461;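 active means Her2 level under about 52% in both replicate screens, with viability over 70% of control, limit read from the data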;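 on Her2 level: lower value means less Her2 protein in the cells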;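 on viability: percent of carrier control wells set as 100% viability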). The following applies: 18-24 h, measured here: SKBR3 viability, ATP luminescence, at 10 µM.
The target of assay [2] is Receptor tyrosine-protein kinase erbB-2 (Homo sapiens) (UniProt P04626). The description is as above. The following applies: 18-24 h, at 10 µM, stronger effect = lower value.
Assay [3] in a line: SK-BR-3 cell growth inhibitors, pilot screen, 24 h, human (AID 572).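 Further: compound exposure lasted between 18 and 24 h rather than exactly 24 h; 100% = carrier-treated control wells.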 The following applies: SK-BR-3 viability, CellTiter-Glo luminescence, at 10 µM, stronger effect = lower value.
The nature of assay [4]: HUVEC growth inhibition – cell-based, human, primary screen (AID 575;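 active means viability at or below 30% in both replicate assays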;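 further: 100% = median of untreated cell wells with 0.1% DMSO on each plate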). The settings on record: HUVEC proliferation, CellTiter-Glo luminescence, 72 h; at 10 µM; stronger effect = lower value.
Assay [5] can be described thus: growth inhibitors of H69AR lung tumor, primary screen, human, duplicate replicates (AID 580;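 active means viability at or under a set limit in both replicates, limit being median viability minus 3 SD, cut at about 48% in these data, passing the limit was not always enough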;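 further: 100% = mean luminescence of untreated wells and 0% = no signal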). The following applies: H69AR lung tumor cells viability, ATP luminescence, 72 h; at 10 µM; stronger effect = lower value.
The nature of assay [6]: reversal of MRP1-mediated doxorubicin resistance, pilot screen, H69AR cells, doxorubicin co-treatment (AID 601;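 active means viability loss from added drug above about 55%, and viability with drug at most 40%, in both replicates, limit read from the data, passing the limit was not always enough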). The following applies: CellTiter-Glo, 72 h, at 10 µM; for differential viability (reversal): stronger effect = higher value.
Assay [7] in a line: 384-well plate pilot, post-Golgi transport modulator project, inhibition of yeast transport mutant growth (AID 636; in the data active means inhibition above about 31%). The following applies: absorbance 615 nm, about 18 h, stronger effect = higher value.
Assay [8] in a line: growth suppression of yeast trafficking mutant, preliminary HTS, modulators of trafficking downstream of Golgi apparatus project, 1536-format plate, OD 615 nm (AID 637; in the data active means inhibition above about 30%). The settings on record: yeast transport mutant growth, absorbance 615 nm, 18 h; stronger effect = higher value.
Assay [9] can be described thus: OD615 S. cerevisiae growth inhibition, permissive medium, pilot counter-assay, permissive growth control for S. cerevisiae lifespan shortening project (AID 705;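 active means growth inhibition above 25% in both replicates, a cutoff set 3 SD above the mean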). The following applies: OD615, 24 h, at 10 µM, stronger effect = higher value.
Assay [10] in a line: Restrictive medium S. cerevisiae growth inhibition, OD615, pilot screen of yeast lifespan reduction project, restrictive growth control (AID 706;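 active means growth inhibition above a set limit, 3 SD over mean compound inhibition, in both replicates, cut at about 43% in these data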;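 further: modified DeaD lifespan yeast strain shifted to restrictive glucose medium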). The settings on record: OD615, 48 h, at 10 µM, stronger effect = higher value.
Assay [11] in a line: viability gain of MRP-1-high H69AR cells under doxorubicin, pilot screen, MRP-1 activator project, CellTiter-Glo, duplicate (AID 807;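 active means viability increase at or above a cutoff of the median across tested compounds plus 3 SD, cut at about 8.5% in these data, passing the limit was not always enough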;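 further: compound pretreatment 18-22 h then 72 h combined with doxorubicin; 0% = doxorubicin alone and 100% = vehicle without doxorubicin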). The settings on record: H69AR viability with doxorubicin, CellTiter-Glo luminescence; at 10 µM; stronger effect = higher value.
Assay [12] can be described thus: growth suppression of beta-catenin knockout HCT116, pilot screen, human colon tumor cells (AID 823;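 active means cell viability at or below a set limit in both duplicate runs, the limit being the all-compound median minus 4 SD, cut at about 23% in these data, passing the limit was not always enough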;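 further: 0% = wells killed by 20 µM Hyamine and 100% = untreated DMSO cell wells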). The settings on record: CellTiter-Glo, 60 h, at 10 µM, stronger effect = lower value.
The nature of assay [13]: growth suppression of PTEN-deleted HCT116, pilot screen, cell-based, HCT116 clonal line, CellTiter-Glo (AID 824;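 active means viability at or below 27.92% in each of two runs, the all-compound median minus 4 SD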;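 further: 0% = 20 µM Hyamine control and 100% = vehicle cell control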). The following applies: 60 h, at 10 µM, stronger effect = lower value.
A short description of assay [14]: inhibitors of the yeast RAM network, pilot screen, dse1pr::URA3 reporter, 5-FOA selection (AID 869;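 active means inhibition over a set limit, the all-compound mean plus 3 SD, in both replicate runs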;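 further: 0% = DMSO wells with no growth and 100% = 10 µM 1-NA-PP1 with full growth; RAM network block rescues cells from 5-FOA so hits raise OD615 growth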). The settings on record: S. cerevisiae dse1pr::URA3 5-FOA growth, OD615, 2 d; at 10 µM; stronger effect = higher value; strain carries analog-sensitive mutant Cbk1 kinase.
Assay [15] is described as follows: RAM signaling pathway blockade in yeast – S. cerevisiae, Pdr1DBD-CYC8 efflux-inhibited sensitized strain, primary screen (AID 1298;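 active means RAM network inhibition above 8.4% in each of two replicates, 3 SD over the compound average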;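 further: 0% = DMSO untreated cells without growth and 100% = 10 µM 1-NA-PP1 full growth; higher means more yeast growth rescued from 5-FOA killing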). The settings on record: S. cerevisiae cbk1-as DSE1-URA3 strain, 5-FOA growth OD615, 2 d; at 50 µM; stronger effect = higher value.
Setting [16] is: H69AR cells + 2 uM doxorubicin, measured here: viability with 2 uM doxorubicin, stronger effect = lower value.
Setting [17] is: H69AR cells, compound alone cytotoxicity.

The record followed here is PubChem BioAssay.

Results filed as inconclusive are left out. Activity calls are given as the source filed them.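 How the source made its calls, unless noted: active means viability at or below 10% of carrier control in both of two separate runs; inconclusive means viability at or below 10% in only one of the two runs; inactive means the rest.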

Chain of Receptor tyrosine-protein kinase erbB-2 (Homo sapiens) (P04626 whole entry, looked up): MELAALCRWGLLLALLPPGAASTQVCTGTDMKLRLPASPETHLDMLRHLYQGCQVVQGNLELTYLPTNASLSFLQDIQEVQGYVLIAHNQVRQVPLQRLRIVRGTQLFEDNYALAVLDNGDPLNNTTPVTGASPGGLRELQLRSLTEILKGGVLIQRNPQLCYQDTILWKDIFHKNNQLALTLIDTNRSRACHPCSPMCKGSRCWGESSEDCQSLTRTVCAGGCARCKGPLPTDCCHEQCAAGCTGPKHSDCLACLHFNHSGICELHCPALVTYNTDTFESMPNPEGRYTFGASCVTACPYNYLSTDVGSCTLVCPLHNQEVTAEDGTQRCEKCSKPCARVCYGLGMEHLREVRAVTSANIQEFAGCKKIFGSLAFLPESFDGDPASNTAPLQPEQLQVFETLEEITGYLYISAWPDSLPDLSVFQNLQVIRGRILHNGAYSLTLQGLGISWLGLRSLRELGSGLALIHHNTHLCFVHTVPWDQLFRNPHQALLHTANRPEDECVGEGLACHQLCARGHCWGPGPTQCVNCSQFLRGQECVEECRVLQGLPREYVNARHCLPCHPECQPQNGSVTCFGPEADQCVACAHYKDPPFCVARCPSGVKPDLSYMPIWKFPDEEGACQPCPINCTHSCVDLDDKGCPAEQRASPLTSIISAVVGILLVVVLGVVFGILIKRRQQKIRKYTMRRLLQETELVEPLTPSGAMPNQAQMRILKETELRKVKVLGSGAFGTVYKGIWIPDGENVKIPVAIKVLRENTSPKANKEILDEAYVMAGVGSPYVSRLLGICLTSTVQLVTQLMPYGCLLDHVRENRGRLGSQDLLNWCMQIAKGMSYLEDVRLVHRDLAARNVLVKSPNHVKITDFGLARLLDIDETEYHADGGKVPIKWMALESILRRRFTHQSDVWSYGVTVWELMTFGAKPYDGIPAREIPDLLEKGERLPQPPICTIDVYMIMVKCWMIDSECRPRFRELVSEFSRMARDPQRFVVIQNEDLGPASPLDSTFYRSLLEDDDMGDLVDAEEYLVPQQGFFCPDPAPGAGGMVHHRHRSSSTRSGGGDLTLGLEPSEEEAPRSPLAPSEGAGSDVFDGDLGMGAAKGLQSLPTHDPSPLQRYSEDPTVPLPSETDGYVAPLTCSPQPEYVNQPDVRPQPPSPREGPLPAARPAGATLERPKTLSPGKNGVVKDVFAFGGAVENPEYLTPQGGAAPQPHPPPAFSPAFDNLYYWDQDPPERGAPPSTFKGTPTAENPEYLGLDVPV

Take `CCCCOc1ccc(-c2ncc(Cl)cn2)cc1`: the viability in assay [1] was 110%; in [3], 110% (inactive); in assay [4], 119% (inactive); in assay [5], 93.9% (inactive); in [6] (setting [16]), 84.8%; in assay [6] (setting [17]), 93.9%. Further, the viability in assay [12] was 86.9% (inactive); in assay [13], 96.8% (inactive). Further, in assay [2], the Her2 level is 117% (inactive). Also, the differential viability (reversal) in assay [6] (H69AR cells + 2 uM doxorubicin) was 9.19% (inactive). Also, the inhibition in assay [7] is -4.94% (inactive); in assay [8], 0.83% (inactive); in assay [14], 1.26% (inactive). The results for the growth inhibition in assay [9] and in assay [10] were -14.9% (inactive) and -12.5% (inactive), respectively. The viability increase in [11] is 3.52% (inactive). Moreover, the RAM network inhibition in assay [15] is 3.37% (inactive).
On to `Cc1cccc(C2CC(c3ccc(Cl)cc3)Nc3nc(N)nn32)c1` (stereo not given), for which the viability in [1] was 91%; in [3], 91% (inactive); in assay [4], 103% (inactive); in assay [5], 96.6% (inactive); in assay [6] (setting [16]), 107%; in assay [6] (setting [17]), 96.6%. Besides, the results for the viability in [12] and in assay [13] were 82.1% (inactive) and 74.9% (inactive), respectively. The Her2 level in assay [2] is 113% (inactive). Besides, the differential viability (reversal) in [6] (H69AR cells + 2 uM doxorubicin) is -10.4% (inactive). In addition, the inhibition was 0.4% (inactive) in assay [7], -5.25% (inactive) in assay [8] and 0.01% (inactive) in assay [14]. The growth inhibition in assay [9] was 0.43% (inactive); in assay [10], 23.9% (inactive). Moreover, in [11], the viability increase was 4.33% (inactive). In [15], the RAM network inhibition is 3.62% (inactive).
Take `O=C(NCCc1c[nH]c2ccccc12)c1cnc2n(c1=O)CCS2`: the viability in assay [1] was 92%; in [3], 92% (inactive); in [4] it was 81.8% (inactive); in assay [5], 82% (inactive); in assay [6] (setting [16]), 87.1%; in assay [6] (setting [17]), 82%. Further, the viability was 96.6% (inactive) in [12] and 95.7% (inactive) in assay [13]. For the same molecule, the Her2 level in assay [2] is 83% (inactive). Besides, in [6] (H69AR cells + 2 uM doxorubicin), the differential viability (reversal) was -5.14% (inactive). For the same molecule, the inhibition in assay [7] is -3.07% (inactive); in assay [8] it was 1.8% (inactive); in assay [14], 0.62% (inactive). Besides, the results for the growth inhibition in assay [9] and in [10] were -5.46% (inactive) and 2.1% (inactive), respectively. Moreover, the viability increase in [11] is -3.94% (inactive). Further, the RAM network inhibition in assay [15] was 6.77% (inactive).
As to `O=C(Cn1ncc2c1-c1ccccc1OC2)N1CCN(c2ccccn2)CC1`, the viability in [1] is 91.5%; in assay [3], 91.5% (inactive); in assay [4], 101% (inactive); in assay [5] it was 89.7% (inactive); in assay [6] (setting [16]), 85.5%; in assay [6] (setting [17]), 89.7%. The viability in assay [12] is 99.9% (inactive); in assay [13] it was 92.7% (inactive). In addition, the Her2 level in assay [2] was 108% (inactive). The differential viability (reversal) in [6] (H69AR cells + 2 uM doxorubicin) was 4.26% (inactive). In addition, the inhibition in [7] is -2.05% (inactive); in assay [8], 0.67% (inactive); in assay [14], 0.525% (inactive). Moreover, the figures for the growth inhibition in assay [9] and in assay [10] were -9.33% (inactive) and -14.6% (inactive), respectively. In addition, the viability increase in assay [11] was -1.13% (inactive). Also, the RAM network inhibition in assay [15] was 3.36% (inactive).
Consider `c1ccn2c(SCc3ccc4c(c3)OCCO4)nnc2c1`, for which the viability in [1] was 108%; in assay [3], 108% (inactive); in [4] it was 93.8% (inactive); in assay [5] it was 92.1% (inactive); in assay [6] (setting [16]), 91.7%; in assay [6] (setting [17]) it was 92.1%. Moreover, the viability is 96.6% (inactive) in assay [12] and 99.2% (inactive) in assay [13]. The Her2 level in assay [2] is 108% (inactive). The differential viability (reversal) in assay [6] (H69AR cells + 2 uM doxorubicin) is 0.37% (inactive). Moreover, the inhibition in assay [7] was -3.47% (inactive); in assay [8], 1.67% (inactive); in assay [14] it was 0.305% (inactive). Moreover, the figures for the growth inhibition in [9] and in assay [10] were 6.86% (inactive) and 12.2% (inactive), respectively. Further, the viability increase in assay [11] is -0.85% (inactive). In addition, in assay [15], the RAM network inhibition is 5.34% (inactive).
